# Assay outcomes deposited in PubChem BioAssay by National Center for Advancing Translational Sciences (NCATS).
# KB-V1 cytotox – kills drug-selected multidrug resistant KB-V1 cells. KB-V1 MDR cells viability, CellTiter-Glo, 72 h. Potency, µM (doses to about 46.1 µM), hits mostly cytotoxic. 3.4% of 400,000 active; further: on the % scale 0 is the no-effect control and ±100 the full control effect; nearly all actives have a fitted effect of over 60% in size
#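 KB-V1 MDR subline cells in DMEM (phenol-red free, 10% FBS) exposed to compounds in qHTS concentration series for 72 h at 37 degrees C. Viability read by CellTiter-Glo luminescence; concentration-effect curves fitted after normalization and correction.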
# HT1080 IDH1KD tx – kills HT-1080 cells with IDH1 knockdown. HT-1080 IDH1 knockdown viability, ATP luminescence, 48 h. Potency, µM (top dose mostly 46.1 µM), without a hit: at the top dose activity, negative = toxicity, most hits filed as cytotoxic. 2% of 360,000 active;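 further: 0% = DMSO wells and -100% = cell-free medium wells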
#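 Cytotoxicity counter-line: IDH1KD HT-1080, 48 h, CellTiter-Glo. Curves classed by r2, magnitude and activity.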
# HT1080NT lethal – kills 2HG-producing HT-1080-NT fibrosarcoma cells; HT-1080-NT fibrosarcoma viability, CellTiter-Glo ATP luminescence, 48 h; Potency, µM (series often up to 46.1 µM), for the others: at the top dose activity, negative = less viability, actives largely listed as cytotoxic; 1.6% of 360,000 active; AID 686970;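 further: NT is the 2HG producing partner of a matched IDH1 knockdown line; 0% = DMSO-treated cells and -100% = media-only wells without cells; nearly all actives have a fitted effect of over 55% in size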
#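 Viability by CellTiter-Glo luminescence after 48 h compound exposure at 37C of HT-1080-NT cells (750/well, RPMI, 5% FBS). % activity scaled between DMSO wells and medium-only wells, then curve-fitted and categorized by curve class.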
# KB-3-1 tox – KB-3-1 parental cell cytotoxicity; 1.4% of 400,000 active; Potency, µM (titrated, usually from 46.1 µM), hits mostly cytotoxic; KB-3-1 viability, CellTiter-Glo ATP luminescence, 72 h; further: on the % scale 0 is the no-effect control and ±100 the full control effect; nearly all actives have a fitted effect of over 60% in size
#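 KB-3-1 cells, DMEM (no phenol red) + 10% FBS; compound by pin transfer, 72 h, 37 °C. Readout: CellTiter-Glo luminescence after 10 min. Data normalized, curve-fitted.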
# TGFb inhibitor – TGF-b pathway inhibition; HepG2 CAGA-GFP TGF-b/SMAD3 reporter, GFP fluorescence, 18 h; TGF-beta stimulated, 500 pg/mL final; Potency, µM (highest dose often 46.1 µM), inactives show top-dose activity, negative = inhibition, actives largely listed as inhibitors; 1.2% of 410,000 active; further: on the % scale 0 is the no-effect control and ±100 the full control effect; nearly all actives have a fitted effect of over 65% in size
#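 HEPG2 CAGA-GFP, 1000 cells/well; 2 h settle, 37 C; cpd via pin tool; TGF-b 500 pg/mL final; 18 h, 37 C; GFP imaging ex488/em500-530; %Activity normalised to -TGF-b and +DMSO controls; CRC fit, curve class.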
# HepG2 viability – HepG2 cytotoxicity, counter-screen for TGF-b inhibitors; HepG2 CAGA-GFP viability, ATP luminescence, 18 h; Potency, µM (doses to about 46.1 µM), for the others: top-dose activity change, negative = cytotoxicity, most hits filed as cytotoxic; 0.76% of 410,000 active; AID 588856
#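 HepG2 CAGA-GFP cells (1000/well, DMEM with 1% FBS) received compound, then TGF-beta at 500 pg/mL final, and were incubated 18 hours at 37 degrees C. Viability was read by CellTiter-Glo luminescence. Media-only wells were set as complete cell-killing and DMSO as no toxicity.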
# Active calls of the source: *; i = inactive; ? = inconclusive; · = no result given. Compounds with a hit are over-represented: about 6.6% of the library has one in this group of screens. The call rests on the fitted dose curve; in most records, active means well fitted curve in the direction sought with a large enough effect; inconclusive means small, poorly fitted or top-dose-only effect, or another doubt; inactive means no such curve, though single readings can be large; an effect the other way counts as inactive or inconclusive. Potency means the concentration at half of the fitted maximal effect.
SMILES,KB-V1 cytotox,HT1080 IDH1KD tx,HT1080NT lethal,KB-3-1 tox,TGFb inhibitor,HepG2 viability
Cc1ccc(-c2cc(C(=O)N/N=C/c3c(C)nn(-c4ccccc4)c3C)n[nH]2)s1,i,1.8µM*,1.6µM*,i,13µM*,-31%
COc1ccc(CNc2oc(-c3cccc4ccccc34)nc2C#N)cc1,i,4%,9%,i,?,-27%
COc1ccccc1CCn1cnc(-c2ccc(OC)c(OC)c2)c1C(C)C,i,?,23µM*,?,·,·
O=C1N[C@@H](c2ccccc2)COC(=O)[C@@H](Cc2ccc(F)cc2)CC/C=C/C[C@H]1CC(=O)N(CCO)Cc1ccccc1,i,?,?,i,?,-27%
COc1ccccc1OCCCCN1CCC(C)CC1,i,6%,16%,i,5%,1%
CC(C)(C)NC(=O)C(c1c[nH]c2ccccc12)N(C(=O)Cn1nnc(-c2ccc(Cl)cc2)n1)c1ccccc1F (stereo not drawn),i,-10%,-9%,i,?,0%
O=C(NNC1=C(C(=O)C(F)(F)F)CCC1)c1cccc(O)c1,i,18µM*,?,?,-16%,-12%
COc1ccc(CCNC(=O)CSc2nnc(-c3ccc(F)cc3)c3ccccc23)cc1OC,7.3µM*,-1%,-3%,i,?,-41%
Cc1nnc(SCc2cc(=O)oc3cc(O)ccc23)n1Cc1ccccc1,i,-2%,0%,i,-28%,0%
O=C(NCC1CCN(Cc2cccc(Cl)c2)CC1)Nc1ccc(F)c(Cl)c1,i,·,·,?,22µM*,-113%
Cc1ccccc1C(=O)NCc1ccc2c(c1)CCN2C(=O)c1ccc(F)cc1,i,·,·,i,18%,4%
Clc1ccc2nc(-c3ccc4c(c3)OCO4)cn2c1,?,21µM*,?,?,-14%,-39%
Cc1ccccc1CSCCNC(=O)c1ccccc1,16µM*,1%,5%,i,-43%,-25%
CC(/C=N\NC(=O)Cn1c(C)nc2ccccc21)=C\c1ccccc1,?,21µM*,8.2µM*,18µM*,-19%,-12%
Cc1ccc(Sc2ccc(N3CCCC(C(=O)Nc4ccc(F)cc4F)C3)nn2)cc1 (stereo not drawn),i,·,·,i,-5%,-26%
O=c1c2ccccc2nc(/C=C/c2ccc(O)cc2)n1CCc1ccccc1,15µM*,?,?,i,?,-31%
C[C@@H](Nc1nc(Cl)nc2nc[nH]c12)c1ccccc1,i,·,·,i,-10%,-16%
CCOc1ccccc1CNS(=O)(=O)c1cc(-c2onc(C)c2C)ccc1OC,i,·,·,i,0%,-23%
S=C1SCN(CCc2ccccc2)CN1CCc1ccccc1,i,-17%,-6%,?,?,-12%
C[C@@H]1[C@H](c2ccccc2)OCCS(=O)(=O)N1Cc1ccccc1,i,·,·,i,1%,18%
Cc1cccc(NC(=O)c2ccc(-c3nc(CSc4ccccc4)c(C)o3)cc2)c1C,i,·,·,i,-15%,-59%
Cc1ccc(C(=O)NCCC(C)C)cc1NC(=O)c1nsc2ccccc12,i,·,·,i,?,-35%
COc1cc(/C=C(/C#N)c2nc3ccccc3[nH]2)ccc1OCC(=O)Nc1ccccc1C(C)C,?,8%,16%,?,?,-50%
CN(C)CCC(=O)N1C/C(=C/c2ccccc2)C(=O)/C(=C\c2ccccc2)C1,i,0.58µM*,?,i,2µM*,-126%
Cc1cc(C(=O)CSc2nnc(NCc3ccccc3)s2)c(C)n1C,?,?,15µM*,?,-7%,-6%
SMILES,KB-V1 cytotox,HT1080 IDH1KD tx,HT1080NT lethal,KB-3-1 tox,TGFb inhibitor,HepG2 viability
Cc1ccc(C(=O)N/C(=C\c2ccc(-c3cccc([N+](=O)[O-])c3)o2)C(=O)NCCCN(C)C)cc1,i,15µM*,18µM*,?,?,-71%
CCc1ccc(/C=N/n2c(C)cc(C)c(C#N)c2=O)cc1,9.2µM*,13%,6%,i,?,-13%
C[C@@H]1CN([C@H](C)CO)C(=O)CCCn2cc(nn2)CO[C@H]1CN(C)C(=O)Nc1cccc(Oc2ccccn2)c1,?,1%,0%,i,11%,-22%
N#Cc1c(N)nc2c(c1-c1ccc3c(c1)OCO3)CCc1ccccc1-2,?,16µM*,?,?,-23%,-13%
Cn1cnc([N+](=O)[O-])c1S(=O)(=O)Oc1ccccc1,?,23µM*,?,?,?,-189%
CCN(CC)S(=O)(=O)c1ccc(C(=O)Nc2nnc(COC)o2)cc1,i,-3%,-9%,i,10%,-4%
Nc1ccc2nc(-c3ccc(Cl)cc3)[nH]c2c1,i,21µM*,23µM*,18µM*,?,13µM*
NC(=O)/C(=N\OC(=O)c1ccco1)c1nc(-c2ccc(Br)cc2)cs1,9.2µM*,-19%,-19%,?,-26%,-55%
CCc1ccc(NC(=O)N2CCN(Cc3cc(=O)n4nc(-c5ccccc5OC)sc4n3)CC2)cc1,i,·,·,i,-9%,-3%
Cc1ccc(-c2csc3ncnc(SCC(=O)c4ccc5c(c4)OCCO5)c23)cc1,i,7%,-1%,i,24%,32%
COc1cc(/C=C/c2cc(C(F)(F)F)[nH]c(=O)n2)cc(OC)c1OC,i,29µM*,?,?,?,-38%
CC(C)c1ccc(NS(=O)(=O)c2ccc3[nH]c(=O)ccc3c2)cc1,i,·,·,i,-16%,-17%
CC(C)(C)OC(=O)N/N=C/c1cccn1-c1ccc([N+](=O)[O-])cc1,i,7%,-26%,i,-1%,5%
O=C(N/N=C/c1cc(Br)ccc1O)c1ccccc1Cl,?,16µM*,?,?,?,-48%
CC(=O)c1sc(NC(=O)CCS(=O)(=O)c2ccccc2)nc1C,i,?,-9%,?,18µM*,-78%
COC(=O)c1ccc(NC(=O)CC2C(=O)N(c3cccc(C)c3)C(=O)N2C2CCCC2)cc1 (stereo not drawn),·,·,·,·,-19%,-21%
C=C1C(=O)C2=CC1CCC(=O)C1(C)CCC(OC(C)=O)C(C)(C)C1CC2O (stereo not drawn),6.5µM*,5.8µM*,-24%,8.2µM*,2.8µM*,-98%
CC(=O)Nc1ccc(SCCN2CCN(CCc3ccccc3)CCC2=O)cc1,·,·,·,·,?,-67%
